Source: PubChem BioAssay (NCI)
Compounds without any hit were thinned out: in the full panel of roughly 79,000, 15% have a hit. Values without a mark were called inactive. Active and inactive are the calls of the source. No stated cut-off is given here; in the data, active means growth inhibition above about 70%; inactive means the rest.

Columns and labels:
[1] = NCI Yeast Anticancer Drug Screen. Data for the rad50 strain (AID 155);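 further: 0% = growth of vehicle-only cultures of the same strain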; settings: S. cerevisiae rad50 strain growth inhibition; at 50.0 µM; hits give high values
Procedure, shortened: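 Compounds were tested on a yeast strain with an engineered DNA damage repair alteration; the reported value is growth inhibition normalised to vehicle treatment.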

[2] = NCI Yeast Anticancer Drug Screen. Data for the mec2-1 strain (AID 157); settings: S. cerevisiae mec2-1 strain, at 50.0 µM, hits give high values
Procedure, shortened: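 Vehicle-treated cultures served as reference for growth inhibition of compound-exposed mec2-1 yeast.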

[3] = NCI Yeast Anticancer Drug Screen. Data for the sgs1 mgt1 strain (AID 161);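 further: 0% = growth of cultures given vehicle only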; settings: S. cerevisiae sgs1 mgt1 strain, at 50.0 µM, hits give high values
Procedure, shortened: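 Test agents were incubated with a DNA-repair-mutant yeast strain. Growth was then read and compared against vehicle-treated controls.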

[4] = NCI Yeast Anticancer Drug Screen. Data for the cln2 rad14 strain (AID 165);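 further: 0% = growth equal to vehicle treated cultures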; settings: S. cerevisiae cln2 rad14 strain, at 50.0 µM, hits give high values
Procedure, shortened: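 Each compound was tested on cln2 rad14 yeast. Inhibition of growth was calculated against vehicle-exposed controls.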

[5] = NCI Yeast Anticancer Drug Screen. Data for the bub3 strain (AID 167); settings: S. cerevisiae bub3 mutant strain, at 50.0 µM, hits give high values
Procedure, shortened: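 Growth of a checkpoint-deficient yeast mutant is measured after compound exposure. Values represent inhibition relative to vehicle.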

[6] = NCI Yeast Anticancer Drug Screen. Data for the mlh1 rad18 strain (AID 175); settings: S. cerevisiae mlh1 rad18 strain growth inhibition; at 50.0 µM; hits give high values
Procedure, shortened: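 Vehicle-treated cultures served as the reference for growth inhibition in a yeast strain carrying DNA damage repair alterations exposed to each compound.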

Structure (SMILES)	growth inhibition [1]	growth inhibition [2] [%]	growth inhibition [3]	growth inhibition [4]	growth inhibition [5]	growth inhibition [6]
CCOC(C)(OCC)c1ccccc1	-9.15%	20.6	-2.1%	23.5%	8.55%	29.4%
O=C1CCC(=O)C(C(=O)CCC(=O)Nc2cccc(Cl)c2)C1 (stereo not drawn)	-20.6%	-6.5	-11.7%	19.8%	11.9%	-4.9%
COC(=O)Cc1nc2ccccc2[nH]c1=O	-1.15%	-3.25	-10.3%	-29.2%	-16.8%	-5.7%
C=C(C)CNCC(=C)C	35.3%	14.1	-8.25%	-16.8%	17.9%	21.6%
COC1OC2COC(c3ccccc3)OC2C(NC(C)=O)C1OC(C)=O (stereo not drawn)	4.6%	17.7	8.9%	9.9%	-12.5%	-13.1%
Nc1nc(-c2ccc(-c3ccccc3)cc2)cc(=O)[nH]1	0.25%	27.6	-4.8%	-8.25%	7.5%	-25.8%
COCN(COC)c1nc(CCC(Br)(Br)Br)nc(N(COC)COC)n1	36.5%	11.5	21.9%	37%	-2.85%	31%
CC(=O)N(C)c1ccc(N=CN(C)C)cc1	-80.3%	-27.5	-34.3%	-11.8%	2.9%	-27.9%
O=C1OC(=O)c2ccc([N+](=O)[O-])c3c(C(=O)O)ccc1c23	5.1%	-19.2	-22.9%	-1.65%	2.55%	2.85%
NCC(=O)c1cc2ccccc2[n+]([O-])c1	1.6%	-4.45	1.8%	-51.2%	-8.5%	-14.4%
O=C(NNC1CCN(Cc2ccccc2)CC1)c1ccccc1	12.5%	-18	5.35%	16.9%	2.5%	13.4%
O=C(O)C12CCCCC1CCCC2 (stereo not drawn)	11.4%	31.2	-6.25%	26.1%	-0.75%	10.7%
COC(=O)/C=C1/OC(c2ccc(C)cc2C)=CC1=O	47.8%	50.7	42.5%	0.8%	26.6%	57.1%
Cc1ccc(NC=O)cc1NC=O	37.6%	-1.4	9.5%	-27.1%	4.2%	15.9%
Cc1nc(N)c(N2CCN(CN)CC2)c(=O)[nH]1	-35.2%	7.1	-5.85%	21.6%	25.9%	-38%
CS(=O)CCNC(=O)NS(=O)(=O)c1ccc(Cl)cc1 (stereo not drawn)	-2%	-18.9	-11.3%	-10.2%	3.05%	-3.15%
CCCCCCCC/C(C=O)=C\c1ccc(C)cc1	53%	33.8	55%	51.7%	66%	62.6%
O=[n+]1c2c(n([O-])c3cc(Cl)c(Cl)cc31)CCCC2	11.8%	11.2	17.5%	-2%	25.9%	4.9%
O=C(O)c1c[nH]c(=O)[nH]c1=O	1.25%	-5.4	1.25%	-5.55%	0.65%	-7.5%

Structure (SMILES)	growth inhibition [1]	growth inhibition [2] [%]	growth inhibition [3]	growth inhibition [4]	growth inhibition [5]	growth inhibition [6]
O=C1CC(c2ccccc2)OC(c2ccccc2Cl)C1 (stereo not drawn)	-1.25%	-8.35	-39.5%	-20.7%	-5.85%	9.1%
COc1ccc(C(c2ccc(N(Cc3ccccc3)Cc3ccccc3)cc2NC(C)=O)c2ccc(N(Cc3ccccc3)Cc3ccccc3)cc2NC(C)=O)cc1OC	5.75%	-5.25	-19.9%	-8.55%	-6.1%	26.7%
CCCCSc1ncnc2nc(C)[nH]c12	-9.85%	-20.6	-7.7%	-25.6%	-14%	-12.7%
O=C(O)CCCCC1CCCC1	43.4%	8.3	12.2%	5.25%	18.5%	56.4%
C/C(=C/C=C(c1ccccc1)c1ccccc1)C1CCC2C3CCC4CC5CCC4(C)C3(O5)C(=O)CC12C (stereo not drawn)	89.6% (active)	60.6	73% (active)	83% (active)	93.3% (active)	92.8% (active)
CCC(C(CC(=O)c1ccccc1)c1ccccc1)[N+](=O)[O-] (stereo not drawn)	9.7%	-0.65	0.6%	-42.3%	10.2%	-5.65%
c1cc(CSC2=NCCN2)ccc1CSC1=NCCN1	-8%	9.25	-9.2%	-24.3%	8.9%	-3.85%
COC1CC(C)(NC(=O)C(F)(F)F)C2OC(c3ccccc3)OCC2O1 (stereo not drawn)	-25%	-17.7	-41.4%	-35%	-3.85%	-9.65%
OCC1OC(n2cnc3c(NCc4ccccc4)ncnc32)C(O)C1O (stereo not drawn)	-14.3%	-2.5	3.2%	-44.2%	11.6%	0.55%
CSc1ncc(CO)c(NC(C)(C)C)n1	2.65%	5.7	0.55%	-19.8%	-0.75%	10.5%
CN1CCN(C2=NCCO2)CC1	6.4%	22.1	32.3%	32%	12.8%	20.2%
Cc1nc(/N=C(/N)N(C)C)[nH]c(=O)c1C	1.7%	-27.6	-11.6%	3.7%	4.05%	19.9%
N#Cc1sc2c(c1O)c(=O)n(-c1ccccc1)c(=S)n2-c1ccccc1	-40.9%	-36.9	-37.3%	-23.1%	-54.9%	-47.8%
CC(=O)N1Cc2c(cc(C)[nH]c2=O)C1=O	9%	10.5	6.45%	10.7%	1.05%	7.65%
FC(F)(F)C1=NCCN1	-0.5%	-11.1	-2.85%	11.4%	-2.45%	-10.3%
CNC(C#N)c1ccc(OC)cc1 (stereo not drawn)	3.55%	17.9	-26.9%	-17.4%	-9.75%	-28.4%
Nc1ccncn1	-20.9%	-0.85	-2.45%	-5%	-4.35%	-13.8%
COC(=O)c1cc(/C=C/C(=O)Cc2ccccc2)cn1S(=O)(=O)c1ccccc1	-6.3%	-9.6	-13.5%	-23.9%	1.5%	1.9%
CC(C)OC(=O)N[C@@H]1c2ccccc2CC[C@H]1I	24.5%	5.8	19.3%	-36.5%	24.7%	3.55%
